# Results reported in article PMC7862700, “An all-to-all approach to the identification of sequence-specific readers for epigenetic DNA modifications on cytosine”.
# Experiments:
# Test in all cases: DAPPL (digital affinity profiling via proximity ligation, sequencing); 10 mM Tris-HCl pH 7.5, 50 mM NaCl, 1 mM DTT, 4% glycerol, room temperature, 30 min; GST-TFs on glutathione beads, 16-mer random dsDNA library, 0.1% formaldehyde crosslink after washing; high values mean tight binding
# [1] = target: T1, FEV (Homo sapiens, UniProt Q99581 1-238); details: protein: recombinant; tags: N-terminal GST; dsDNA, one strand shown
# T1 sequence: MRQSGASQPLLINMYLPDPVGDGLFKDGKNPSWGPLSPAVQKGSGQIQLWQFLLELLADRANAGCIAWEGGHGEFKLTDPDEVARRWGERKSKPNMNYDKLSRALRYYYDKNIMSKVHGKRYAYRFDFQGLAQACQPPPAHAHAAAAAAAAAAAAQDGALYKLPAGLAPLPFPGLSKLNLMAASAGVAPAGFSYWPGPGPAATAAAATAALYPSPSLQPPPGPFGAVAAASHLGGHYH
# Outline: (§1)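 Binding signal is each hexamer's read frequency for a factor divided by its frequency in the tag-only sample. The factors were GST-fused human transcription factors from yeast, captured on glutathione beads, DNA-barcoded and pooled with that sample. Pools were incubated with 200 nmole of a random double-stranded 16-mer DNA library in Tris/NaCl/DTT/glycerol buffer at room temperature for 30 min, then washed, crosslinked with 0.1% formaldehyde, proximity-ligated with BsaI/T4 ligase (1 h, 37 °C), PCR-amplified and sequenced on an Illumina NextSeq500.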
# [2] = target: ETV5 (Homo sapiens, UniProt P41161 1-510); details: protein: recombinant; tags: N-terminal GST; dsDNA, one strand shown
# Outline: as §1
# [3] = target: HSF1 (Homo sapiens, UniProt Q00613 1-529); details: protein: recombinant; tags: N-terminal GST; chain copies: 3; dsDNA, one strand shown
# Outline: as §1
# [4] = target: T2, SPIC (Homo sapiens, UniProt Q8N5J4 1-248); details: protein: recombinant; tags: N-terminal GST; dsDNA, one strand shown
# T2 sequence: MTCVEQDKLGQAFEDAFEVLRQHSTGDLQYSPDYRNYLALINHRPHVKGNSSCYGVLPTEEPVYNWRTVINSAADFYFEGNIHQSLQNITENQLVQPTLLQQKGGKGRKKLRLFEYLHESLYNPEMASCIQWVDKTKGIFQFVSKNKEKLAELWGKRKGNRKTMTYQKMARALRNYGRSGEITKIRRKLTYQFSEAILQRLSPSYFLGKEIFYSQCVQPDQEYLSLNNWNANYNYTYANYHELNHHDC
# Outline: as §1
# [5] = target: ELF4 (Homo sapiens, UniProt Q99607 1-663); details: protein: recombinant; tags: N-terminal GST; dsDNA, one strand shown
# Outline: as §1
# [6] = target: T3, ELK4 (Homo sapiens, UniProt P28324-2 1-405); details: protein: recombinant; tags: N-terminal GST; dsDNA, one strand shown
# T3 sequence: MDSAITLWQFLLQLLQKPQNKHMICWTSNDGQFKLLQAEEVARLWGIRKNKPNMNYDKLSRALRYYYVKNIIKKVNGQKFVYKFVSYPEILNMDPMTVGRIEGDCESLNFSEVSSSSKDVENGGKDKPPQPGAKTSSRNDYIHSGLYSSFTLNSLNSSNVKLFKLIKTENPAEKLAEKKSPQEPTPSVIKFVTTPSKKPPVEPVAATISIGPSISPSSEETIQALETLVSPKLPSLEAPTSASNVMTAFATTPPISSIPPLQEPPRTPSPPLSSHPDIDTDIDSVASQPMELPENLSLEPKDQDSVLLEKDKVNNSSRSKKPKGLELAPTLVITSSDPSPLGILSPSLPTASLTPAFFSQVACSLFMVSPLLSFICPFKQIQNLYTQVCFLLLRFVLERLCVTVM
# Outline: as §1
# [7] = target: T4, ETV2 (Homo sapiens, UniProt O00321 1-342); details: protein: recombinant; tags: N-terminal GST; dsDNA, one strand shown
# T4 sequence: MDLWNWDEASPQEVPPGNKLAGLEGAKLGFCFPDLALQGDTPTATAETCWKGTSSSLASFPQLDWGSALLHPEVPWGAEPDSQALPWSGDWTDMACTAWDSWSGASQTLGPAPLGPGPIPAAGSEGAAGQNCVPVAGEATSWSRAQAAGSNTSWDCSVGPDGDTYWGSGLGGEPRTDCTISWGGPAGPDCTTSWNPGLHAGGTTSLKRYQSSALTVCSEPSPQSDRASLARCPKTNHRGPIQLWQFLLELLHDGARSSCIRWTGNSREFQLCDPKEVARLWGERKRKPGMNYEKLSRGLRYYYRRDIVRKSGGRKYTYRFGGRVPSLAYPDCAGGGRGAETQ
# Outline: as §1
# [8] = target: T5, ELF3 (Homo sapiens, UniProt P78545 1-371); details: protein: recombinant; tags: N-terminal GST; dsDNA, one strand shown
# T5 sequence: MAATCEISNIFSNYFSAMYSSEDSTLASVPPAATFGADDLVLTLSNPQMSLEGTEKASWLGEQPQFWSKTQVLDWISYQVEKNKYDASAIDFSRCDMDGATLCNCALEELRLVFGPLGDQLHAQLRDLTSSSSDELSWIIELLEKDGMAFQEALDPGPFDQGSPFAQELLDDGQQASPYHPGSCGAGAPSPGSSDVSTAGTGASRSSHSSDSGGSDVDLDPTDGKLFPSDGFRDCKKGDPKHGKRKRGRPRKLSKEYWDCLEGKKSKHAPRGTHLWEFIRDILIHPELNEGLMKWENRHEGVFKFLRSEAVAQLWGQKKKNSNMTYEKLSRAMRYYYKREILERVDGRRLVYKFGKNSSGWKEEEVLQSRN
# Outline: as §1
# [9] = target: CRX (Homo sapiens, UniProt O43186 1-299); details: protein: recombinant; tags: N-terminal GST; dsDNA, one strand shown
# Outline: as §1
# [10] = target: ETV1 (Homo sapiens, UniProt P50549 1-477); details: protein: recombinant; tags: N-terminal GST; dsDNA, one strand shown
# Outline: as §1
# [11] = target: T6, ERF (Homo sapiens, UniProt P50548 1-548); details: protein: recombinant; tags: N-terminal GST; dsDNA, one strand shown
# T6 sequence: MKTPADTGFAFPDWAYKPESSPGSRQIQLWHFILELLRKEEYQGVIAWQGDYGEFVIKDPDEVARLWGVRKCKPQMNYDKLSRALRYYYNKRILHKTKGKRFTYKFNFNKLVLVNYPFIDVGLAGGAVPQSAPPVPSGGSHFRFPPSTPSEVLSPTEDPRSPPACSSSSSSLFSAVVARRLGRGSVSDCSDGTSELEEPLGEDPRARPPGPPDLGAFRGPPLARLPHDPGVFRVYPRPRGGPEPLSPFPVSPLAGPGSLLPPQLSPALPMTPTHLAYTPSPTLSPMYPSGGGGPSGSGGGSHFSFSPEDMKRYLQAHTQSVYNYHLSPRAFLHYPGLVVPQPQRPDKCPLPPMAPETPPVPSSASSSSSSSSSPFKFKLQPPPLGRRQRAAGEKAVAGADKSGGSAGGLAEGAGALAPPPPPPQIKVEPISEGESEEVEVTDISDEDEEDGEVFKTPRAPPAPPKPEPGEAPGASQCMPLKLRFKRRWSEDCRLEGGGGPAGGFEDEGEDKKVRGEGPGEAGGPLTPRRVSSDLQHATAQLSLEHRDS
# Outline: as §1
# [12] = target: T7, ETV3L (Homo sapiens, UniProt Q6ZN32 1-361); details: protein: recombinant; tags: N-terminal GST; dsDNA, one strand shown
# T7 sequence: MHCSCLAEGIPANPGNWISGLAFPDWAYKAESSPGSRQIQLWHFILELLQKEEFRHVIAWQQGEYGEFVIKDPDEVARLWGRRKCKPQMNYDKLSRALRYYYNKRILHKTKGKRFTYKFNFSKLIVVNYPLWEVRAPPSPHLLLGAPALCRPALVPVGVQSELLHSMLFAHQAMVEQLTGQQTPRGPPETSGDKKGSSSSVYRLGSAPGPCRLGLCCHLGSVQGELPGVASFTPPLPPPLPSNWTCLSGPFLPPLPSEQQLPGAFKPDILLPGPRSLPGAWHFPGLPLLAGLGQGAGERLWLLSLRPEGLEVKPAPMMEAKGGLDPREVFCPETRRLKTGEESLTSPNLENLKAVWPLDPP
# Outline: as §1
# [13] = target: T8, ETS2 (Homo sapiens, UniProt P15036 1-469); details: protein: recombinant; tags: N-terminal GST; dsDNA, one strand shown
# T8 sequence: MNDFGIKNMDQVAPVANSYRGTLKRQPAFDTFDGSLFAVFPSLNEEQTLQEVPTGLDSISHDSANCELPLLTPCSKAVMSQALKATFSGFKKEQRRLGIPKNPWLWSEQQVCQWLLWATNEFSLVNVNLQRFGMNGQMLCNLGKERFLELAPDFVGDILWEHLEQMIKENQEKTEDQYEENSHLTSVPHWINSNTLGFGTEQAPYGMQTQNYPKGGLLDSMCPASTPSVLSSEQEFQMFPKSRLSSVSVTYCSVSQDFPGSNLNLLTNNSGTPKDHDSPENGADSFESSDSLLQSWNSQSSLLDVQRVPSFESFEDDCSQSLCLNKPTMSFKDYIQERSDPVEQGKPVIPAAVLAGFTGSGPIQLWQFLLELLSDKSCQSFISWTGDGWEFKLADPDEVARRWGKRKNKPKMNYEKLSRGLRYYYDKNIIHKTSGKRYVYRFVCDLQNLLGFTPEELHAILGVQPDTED
# Outline: as §1
# [14] = target: T9, SPDEF (Homo sapiens, UniProt O95238 1-335); details: protein: recombinant; tags: N-terminal GST; dsDNA, one strand shown
# T9 sequence: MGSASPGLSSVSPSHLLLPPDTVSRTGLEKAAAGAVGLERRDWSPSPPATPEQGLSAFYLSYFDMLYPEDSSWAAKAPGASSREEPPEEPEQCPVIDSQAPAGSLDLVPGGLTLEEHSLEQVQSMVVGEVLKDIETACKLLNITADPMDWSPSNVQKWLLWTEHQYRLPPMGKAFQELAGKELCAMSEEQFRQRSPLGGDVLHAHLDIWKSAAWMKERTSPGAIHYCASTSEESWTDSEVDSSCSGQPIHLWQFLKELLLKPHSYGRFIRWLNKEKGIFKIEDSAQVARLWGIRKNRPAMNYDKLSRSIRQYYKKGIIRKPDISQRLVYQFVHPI
# Outline: as §1
# [15] = target: T10, ETV7 (Homo sapiens, UniProt Q9Y603 1-341); details: protein: recombinant; tags: N-terminal GST; dsDNA, one strand shown
# T10 sequence: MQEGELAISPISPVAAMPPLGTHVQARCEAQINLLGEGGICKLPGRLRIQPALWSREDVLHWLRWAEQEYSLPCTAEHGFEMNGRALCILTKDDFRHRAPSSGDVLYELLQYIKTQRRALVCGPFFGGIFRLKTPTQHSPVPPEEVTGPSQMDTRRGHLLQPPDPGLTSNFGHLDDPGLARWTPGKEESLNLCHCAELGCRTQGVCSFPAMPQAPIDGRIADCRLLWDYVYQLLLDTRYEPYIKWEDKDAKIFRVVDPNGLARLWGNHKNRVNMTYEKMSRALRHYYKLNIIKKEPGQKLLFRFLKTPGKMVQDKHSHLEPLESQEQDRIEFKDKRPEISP
# Outline: as §1
# [16] = target: T11, ELF5 (Homo sapiens, UniProt Q9UKW6-2 1-255); details: protein: recombinant; tags: N-terminal GST; dsDNA, one strand shown
# T11 sequence: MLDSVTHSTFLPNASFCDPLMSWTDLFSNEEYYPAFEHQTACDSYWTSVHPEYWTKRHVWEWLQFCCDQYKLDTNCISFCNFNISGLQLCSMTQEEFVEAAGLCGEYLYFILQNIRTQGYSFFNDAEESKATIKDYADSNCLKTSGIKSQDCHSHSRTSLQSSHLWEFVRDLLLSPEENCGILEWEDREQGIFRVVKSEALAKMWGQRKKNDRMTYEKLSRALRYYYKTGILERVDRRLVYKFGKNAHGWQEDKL
# Outline: as §1
# [17] = target: T12, ETV3 (Homo sapiens, UniProt P41162-2 1-143); details: protein: recombinant; tags: N-terminal GST; dsDNA, one strand shown
# T12 sequence: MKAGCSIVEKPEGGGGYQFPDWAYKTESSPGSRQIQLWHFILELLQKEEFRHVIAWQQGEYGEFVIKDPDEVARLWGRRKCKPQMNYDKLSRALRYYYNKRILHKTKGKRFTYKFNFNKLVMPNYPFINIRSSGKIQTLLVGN
# Outline: as §1
# [18] = target: ETV6 (Homo sapiens, UniProt P41212 1-452); details: protein: recombinant; tags: N-terminal GST; dsDNA, one strand shown
# Outline: as §1
# Chain of CRX (O43186 whole entry): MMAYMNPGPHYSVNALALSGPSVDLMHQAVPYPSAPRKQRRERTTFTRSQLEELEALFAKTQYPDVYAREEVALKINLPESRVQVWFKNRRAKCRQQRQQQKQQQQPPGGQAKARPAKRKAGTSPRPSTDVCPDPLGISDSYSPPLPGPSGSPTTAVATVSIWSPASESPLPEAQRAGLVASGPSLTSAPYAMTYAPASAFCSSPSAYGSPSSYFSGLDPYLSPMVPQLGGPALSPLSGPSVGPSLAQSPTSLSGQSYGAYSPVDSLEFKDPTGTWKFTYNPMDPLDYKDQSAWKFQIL
# Chain of ETV1 (P50549 whole entry): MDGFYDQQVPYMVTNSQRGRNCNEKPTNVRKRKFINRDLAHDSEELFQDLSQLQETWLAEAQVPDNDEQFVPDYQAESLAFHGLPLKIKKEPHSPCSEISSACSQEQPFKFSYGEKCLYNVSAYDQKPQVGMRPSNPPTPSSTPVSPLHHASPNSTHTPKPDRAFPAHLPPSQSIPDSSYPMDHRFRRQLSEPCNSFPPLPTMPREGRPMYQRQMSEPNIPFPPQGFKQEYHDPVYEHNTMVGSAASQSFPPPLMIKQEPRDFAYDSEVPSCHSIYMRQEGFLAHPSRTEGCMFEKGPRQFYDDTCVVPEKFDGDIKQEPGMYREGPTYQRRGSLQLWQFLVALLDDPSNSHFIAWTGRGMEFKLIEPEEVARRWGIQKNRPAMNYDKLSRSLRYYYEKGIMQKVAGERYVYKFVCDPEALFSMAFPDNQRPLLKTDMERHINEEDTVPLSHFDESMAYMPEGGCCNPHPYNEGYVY
# Chain of HSF1 (Q00613 whole entry): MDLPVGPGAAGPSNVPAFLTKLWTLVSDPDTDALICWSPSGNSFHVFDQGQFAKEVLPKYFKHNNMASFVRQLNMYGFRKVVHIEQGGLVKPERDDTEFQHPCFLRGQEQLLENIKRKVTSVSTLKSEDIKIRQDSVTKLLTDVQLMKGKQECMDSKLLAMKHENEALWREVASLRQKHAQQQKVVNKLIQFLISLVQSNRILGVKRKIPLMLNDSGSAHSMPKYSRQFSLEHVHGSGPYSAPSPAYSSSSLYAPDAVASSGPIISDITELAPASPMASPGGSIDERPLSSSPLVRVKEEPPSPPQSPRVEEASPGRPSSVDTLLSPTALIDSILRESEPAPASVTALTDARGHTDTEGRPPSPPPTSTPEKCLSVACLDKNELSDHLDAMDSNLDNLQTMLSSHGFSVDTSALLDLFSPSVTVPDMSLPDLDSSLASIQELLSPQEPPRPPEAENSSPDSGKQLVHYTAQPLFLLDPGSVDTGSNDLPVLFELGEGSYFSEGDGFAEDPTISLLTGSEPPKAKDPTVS
# Chain of ETV6 (P41212 whole entry): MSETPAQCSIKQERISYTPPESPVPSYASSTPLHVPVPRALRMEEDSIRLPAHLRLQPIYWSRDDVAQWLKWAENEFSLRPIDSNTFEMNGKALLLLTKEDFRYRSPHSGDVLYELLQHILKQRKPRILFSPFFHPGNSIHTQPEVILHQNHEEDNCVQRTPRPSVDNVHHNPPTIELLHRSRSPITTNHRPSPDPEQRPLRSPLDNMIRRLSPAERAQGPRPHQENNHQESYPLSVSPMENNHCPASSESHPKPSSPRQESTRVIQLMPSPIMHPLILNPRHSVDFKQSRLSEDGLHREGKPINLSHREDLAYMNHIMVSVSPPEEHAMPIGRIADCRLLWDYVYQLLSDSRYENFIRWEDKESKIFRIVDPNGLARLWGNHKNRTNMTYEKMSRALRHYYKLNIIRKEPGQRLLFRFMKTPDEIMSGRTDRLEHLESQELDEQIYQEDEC
# Chain of ELF4 (Q99607 whole entry): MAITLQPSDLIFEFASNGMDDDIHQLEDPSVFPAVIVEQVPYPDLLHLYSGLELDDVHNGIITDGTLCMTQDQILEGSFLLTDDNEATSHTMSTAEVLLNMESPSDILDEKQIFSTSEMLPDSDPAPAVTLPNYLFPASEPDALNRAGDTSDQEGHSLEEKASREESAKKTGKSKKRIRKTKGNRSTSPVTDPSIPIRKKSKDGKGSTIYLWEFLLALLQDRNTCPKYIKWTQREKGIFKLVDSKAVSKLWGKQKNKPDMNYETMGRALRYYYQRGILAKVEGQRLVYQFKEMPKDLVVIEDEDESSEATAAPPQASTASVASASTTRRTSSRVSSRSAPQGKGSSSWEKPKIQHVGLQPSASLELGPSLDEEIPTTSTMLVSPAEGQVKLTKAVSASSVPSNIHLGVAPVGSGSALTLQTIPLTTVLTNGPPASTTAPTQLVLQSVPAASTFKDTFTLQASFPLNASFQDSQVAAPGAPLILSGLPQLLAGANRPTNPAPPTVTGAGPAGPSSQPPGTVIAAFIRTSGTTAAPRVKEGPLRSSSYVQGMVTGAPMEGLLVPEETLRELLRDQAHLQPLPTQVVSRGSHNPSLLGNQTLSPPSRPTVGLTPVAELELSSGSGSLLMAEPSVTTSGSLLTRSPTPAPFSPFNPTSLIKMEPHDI
# Chain of ETV5 (P41161 whole entry): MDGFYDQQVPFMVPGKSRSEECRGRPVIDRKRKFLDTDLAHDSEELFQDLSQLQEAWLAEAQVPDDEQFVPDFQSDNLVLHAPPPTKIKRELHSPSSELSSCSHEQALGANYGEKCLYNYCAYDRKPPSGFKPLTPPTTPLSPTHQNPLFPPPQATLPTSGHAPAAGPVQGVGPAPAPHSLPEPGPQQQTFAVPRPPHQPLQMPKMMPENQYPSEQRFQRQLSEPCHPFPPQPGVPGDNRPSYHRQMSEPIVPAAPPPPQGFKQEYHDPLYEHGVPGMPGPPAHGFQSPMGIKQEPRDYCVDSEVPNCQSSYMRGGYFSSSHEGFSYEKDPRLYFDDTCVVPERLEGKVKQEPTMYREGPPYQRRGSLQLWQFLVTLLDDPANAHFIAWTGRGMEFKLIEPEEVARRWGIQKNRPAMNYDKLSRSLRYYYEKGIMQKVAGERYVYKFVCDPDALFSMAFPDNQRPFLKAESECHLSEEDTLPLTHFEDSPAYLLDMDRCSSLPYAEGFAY
sequence,measurement,setting,value
TTCGTT,binding signal,[1],"1.3 fold enrichment (6-mer frequency, TF over GST control)"
same,binding signal,[2],"1.4 fold enrichment (6-mer frequency, TF over GST control)"
same,binding signal,[3],"1.48 fold enrichment (6-mer frequency, TF over GST control)"
same,binding signal,[4],"1.32 fold enrichment (6-mer frequency, TF over GST control)"
same,binding signal,[5],"1.34 fold enrichment (6-mer frequency, TF over GST control)"
same,binding signal,[6],"1.37 fold enrichment (6-mer frequency, TF over GST control)"
same,binding signal,[7],"1.46 fold enrichment (6-mer frequency, TF over GST control)"
same,binding signal,[8],"1.38 fold enrichment (6-mer frequency, TF over GST control)"
same,binding signal,[9],"1.3 fold enrichment (6-mer frequency, TF over GST control)"
same,binding signal,[10],"1.39 fold enrichment (6-mer frequency, TF over GST control)"
same,binding signal,[11],"1.37 fold enrichment (6-mer frequency, TF over GST control)"
same,binding signal,[12],"1.37 fold enrichment (6-mer frequency, TF over GST control)"
same,binding signal,[13],"1.3 fold enrichment (6-mer frequency, TF over GST control)"
same,binding signal,[14],"1.39 fold enrichment (6-mer frequency, TF over GST control)"
same,binding signal,[15],"1.55 fold enrichment (6-mer frequency, TF over GST control)"
same,binding signal,[16],"1.32 fold enrichment (6-mer frequency, TF over GST control)"
same,binding signal,[17],"1.3 fold enrichment (6-mer frequency, TF over GST control)"
same,binding signal,[18],"1.29 fold enrichment (6-mer frequency, TF over GST control)"
